Assay outcomes from PubChem BioAssay.
Most compounds without a hit are left out; they make up all but 6.7% or so of the library.
Pf Dd2 inh – P. falciparum Dd2 growth inhibitors, primary screen, SYBR Green fluorescence, single dose replicates. 72 h; active compounds read low. activity change, % at 10 µM. actives 2.3% (n = 94,000); in the data active = activity change below about -80%; inconclusive = no clear call, values can overlap the other calls
T cruzi growth-1 – T. cruzi intracellular proliferation inhibitors, primary screen, cell-based, beta-gal Tulahuen parasites, NIH3T3 host, luminescence. T. cruzi beta-gal in NIH3T3, GalScreen luminescence, 90 h. inhibition, % at 8.34 µM. actives 5.9% (n = 77,000);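 active = mean inhibition above about 93%, with at least 55% of replicates each passing it, limit read from the data, passing the limit was not always enough; inconclusive = only one of those two conditions holds; inactive = neither condition holds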
C diff HTS – C. difficile growth inhibitors, primary screen, HTS; Clostridium difficile clinical isolate growth, OD600, 24 h; active compounds read low; actives 0.25% (n = 86,000); growth activity, negative = inhibition, % at 16 µg/mL (by protocol); AID 1259249, 2017;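 active = mean growth activity at or below -80% and every replicate also at or below -80%; inconclusive = mean at or below -80% but some replicate above -80%; inactive = mean growth activity above -80%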;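 note: 0% = DMSO wells and -100% = levofloxacin 16 µg/mL wells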
T cruzi growth-2 – T. cruzi intracellular proliferation inhibitors, confirmation, cell-based, NIH3T3 host, beta-gal parasite, luminescence, cherry-pick; shares compounds with T cruzi growth-1; T. cruzi beta-gal in NIH3T3, GalScreen luminescence, 90 h; inhibition, % at 8.35 µM; actives 72% (n = 5,600);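 active = mean replicate inhibition above about 95% and at least 55% of replicates individually reaching it, limit read from the data; inconclusive = only one of the two criteria is met; inactive = neither criterion is met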
T cruzi growth-3 – inhibitors of intracellular T. cruzi replication, confirmation, NIH3T3 host cells, beta-gal parasites, cherry-pick, set 2; shares compounds with T cruzi growth-1; T. cruzi beta-gal in NIH3T3, GalScreen luminescence, 90 h; inhibition, % at 2.09 µM; actives 21% (n = 5,600); AID 651740, 2012;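 active = mean inhibition above about 95%, with at least 55% of replicates also reaching it, limit read from the data; inconclusive = meets just one of the two conditions; inactive = meets neither condition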;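 note: plate controls were neutral control median for no effect and positive control median for full effect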
3T3 cytotox – cytotoxicity in mouse NIH/3T3 fibroblasts, confirmation, cytotoxicity control for T. cruzi proliferation inhibitor project, cell-based, cherry-pick, single point. NIH/3T3 viability, CellTiter-Glo ATP luminescence, 90 h. shares compounds with T cruzi growth-1. AID 651742, 2012. actives 14% (n = 5,600). cytotoxicity (signal decrease), % at 8.35 µM;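 active = mean signal decrease across replicates above about 35% based on untreated-well scatter, with enough replicates individually passing, limit read from the data; inconclusive = no rule stated though some were filed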;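 note: 0% = median of neutral control wells and 100% = median of positive control wells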
3T3 cytotox 2 – NIH/3T3 fibroblast cytotoxicity, confirmation, cytotoxicity control, cell-based, cherry-pick, single point, set 2; NIH/3T3 viability, CellTiter-Glo ATP luminescence, 90 h; inhibition, % at 24.9 µM; actives 56% (n = 5,600); AID 651744, 2012; shares compounds with T cruzi growth-1;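 active = mean loss of cell viability signal at or above a set limit, and enough replicates individually reaching it; inconclusive = meets only the mean limit or only the replicate share; inactive = meets neither condition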;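 note: 0% = median of neutral control wells and 100% = median of positive control wells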
The depositor's hits bear a star; ? = inconclusive; . = no result given.

SMILES	Pf Dd2 inh	T cruzi growth-1	C diff HTS	T cruzi growth-2	T cruzi growth-3	3T3 cytotox	3T3 cytotox 2
CC(C)C#Cc1ccc2c(c1)O[C@@H](CN(C)C(=O)c1ccncc1)[C@@H](C)CN([C@@H](C)CO)S2(=O)=O	2.1	102.0*	-1.3	99.6*	?	22.9	45.0*
C[C@H]1CN([C@@H](C)CO)C(=O)c2cccc(NC(=O)Nc3ccc(F)cc3)c2O[C@H]1CN(C)S(=O)(=O)c1cccs1	4.1	-126.7	4.1	.	.	.	.
CN1c2ccc(-c3ccccc3F)cc2[C@H]2[C@H](CCN2C(=O)Nc2ccc(F)cc2)[C@H]1CO	4.7	?	75.2	111.1*	93.6	-14.8	45.4*
C[C@@H]1CCCCO[C@@H](CN(C)CC2CCCCC2)[C@H](C)CN([C@H](C)CO)C(=O)c2cc(NS(=O)(=O)c3ccc(Cl)cc3)ccc2O1	-75.3	92.7	-13.5	.	.	.	.
C[C@H]1CN([C@@H](C)CO)S(=O)(=O)c2ccc(C#CCC3CCCC3)cc2O[C@H]1CN(C)C(=O)CC1CC1	-53.9	122.4*	20.9	?	84.6	-4.0	104.2*
CC(C)NC(=O)N1[C@@H](C#N)[C@@H](c2ccc(C#CC3CCCC3)cc2)[C@@H]1CO	-7.5	105.3*	2.9	101.4*	77.4	8.1	27.2*
C[C@H]1CN([C@@H](C)CO)C(=O)c2cc(NS(=O)(=O)c3ccc(Cl)cc3)ccc2O[C@H]1CN(C)Cc1ccc(-c2ccccc2)cc1	10.4	31.2	9.8	.	.	.	.
O=S(=O)(c1ccccc1)N1CCCCN2[C@H](CO)[C@H](c3ccc(C#Cc4ccccc4)cc3)[C@@H]2C1	4.9	37.8	18.9	.	.	.	.
COCC(=O)N1CC2(C1)CN(Cc1cc(F)ccc1F)[C@H](CO)c1c2c2ccc(OC)cc2n1C	-40.8	.	-2.3	.	.	.	.
CCN1[C@@H]2c3ccc(C4=CCCC4)c(=O)n3C[C@@H]2[C@@H](CO)[C@@H]1C(=O)NCCc1ccccc1	1.0	38.1	-0.8	.	.	.	.
C[C@@H]1CN([C@H](C)CO)S(=O)(=O)c2ccc(C#CC3CC3)cc2O[C@@H]1CN(C)Cc1ccccc1F	-23.5	74.6	14.6	.	.	.	.
C[C@@H]1CCCCO[C@@H](CN(C)C(=O)Nc2ccc3c(c2)OCO3)[C@@H](C)CN([C@H](C)CO)C(=O)c2cc(NC(=O)CCCCCC(=O)Nc3ccccc3N)ccc2O1	-12.4	40.4	1.8	.	.	.	.
Cc1cccc(S(=O)(=O)N2C[C@@H]3N[C@H](C2)C3c2ccc(-c3cncnc3)cc2)c1 (stereo partly drawn)	-28.0	.	-3.2	.	.	.	.
CCCNC(=O)C[C@H]1C[C@@H]2c3cc(NC(=O)CC4CC4)ccc3O[C@@H]2[C@@H](CO)O1	-8.2	-45.7	-1.7	.	.	.	.
CC(C)NC(=O)N[C@H]1C=C[C@@H](CC(=O)NCCCN(C)C)O[C@H]1CO	22.6	34.7	.	.	.	.	.
CN1C[C@@H]2[C@H](c3ccccc31)[C@H](CO)N2C(=O)c1ccccn1	4.2	14.4	1.6	.	.	.	.
CO[C@@H]1CN(C)C(=O)c2cc(NC(=O)Nc3ccc(F)cc3)ccc2OC[C@H](C)NC[C@H]1C	-8.3	-100.5	0.5	.	.	.	.
COCC(=O)N1CC2(C1)[C@H](c1ccc(-c3cccc(C)c3)cc1)[C@H](CO)N2C(=O)C1CC1	-50.7	.	-6.9	.	.	.	.
COc1ccccc1C#Cc1ccc([C@H]2[C@@H](CO)N3CCCCN(C(=O)C4CCCC4)C[C@H]23)cc1	-29.9	91.6	4.3	.	.	.	.
C[C@H]1CN([C@@H](C)CO)C(=O)c2cccc(NS(=O)(=O)c3cn(C)cn3)c2O[C@H]1CN(C)Cc1ccncc1	7.3	.	0.0	.	.	.	.
CCC(=O)N(C)C[C@H]1Oc2cc(-c3ccc(C#N)cc3)ccc2S(=O)(=O)N([C@H](C)CO)C[C@H]1C	-10.4	47.0	-1.8	.	.	.	.
O=C(C1CC1)N1CC[C@@H]2[C@H]1c1cc(C#Cc3ccc(F)cc3)ccc1N[C@@H]2CO	-61.2	63.8	-19.5	.	.	.	.
